Assay [1] in a line: NCI Yeast Anticancer Drug Screen. Data for the rad50 strain (AID 155).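 Also: 0% = growth of vehicle-only cultures of the same strain.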 The note with it: S. cerevisiae rad50 strain growth inhibition, hits give high values. The method in brief:
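Compounds were tested on a yeast strain with an engineered DNA damage repair alteration; the reported value is growth inhibition normalised to vehicle treatment.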

Assay [2] in a line: NCI Yeast Anticancer Drug Screen. Data for the mec2-1 strain (AID 157). Conditions: S. cerevisiae mec2-1 strain, hits give high values. The method in brief: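 Mutant yeast (mec2-1) grown with compound; growth inhibition relative to vehicle control reported.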
The nature of assay [3]: NCI Yeast Anticancer Drug Screen. Data for the sgs1 mgt1 strain (AID 161).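 Also: 0% = growth of cultures given vehicle only.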 Conditions: S. cerevisiae sgs1 mgt1 strain, hits give high values. In outline:
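Percent growth inhibition was derived by comparing compound-exposed mutant yeast with vehicle-exposed cultures. The strain carries alterations in DNA damage repair.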

Assay [4] in a line: NCI Yeast Anticancer Drug Screen. Data for the cln2 rad14 strain (AID 165).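 Also: 0% = growth equal to vehicle treated cultures.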 Conditions: S. cerevisiae cln2 rad14 strain, hits give high values. In outline: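 Readout is yeast growth inhibition versus vehicle-treated controls, using a strain with cln2 and rad14 alterations exposed to compound.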
Assay [5] in a line: NCI Yeast Anticancer Drug Screen. Data for the bub3 strain (AID 167). Conditions: S. cerevisiae bub3 mutant strain, hits give high values. The method in brief: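 Growth of a checkpoint-deficient yeast mutant is measured after compound exposure. Values represent inhibition relative to vehicle.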
Assay [6] is described as follows: NCI Yeast Anticancer Drug Screen. Data for the mlh1 rad18 strain (AID 175). The note with it: S. cerevisiae mlh1 rad18 strain growth inhibition, hits give high values. The method in brief: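 Genetically defined yeast (DNA repair-deficient) exposed to compounds; growth inhibition determined relative to vehicle.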
Where [7] appears, read: at 5.0 µM (retest, dose inferred, filed as 0.5).
The mark [8] stands for this setting: at 50.0 µM (retest, dose inferred, filed as 5.0).

SMILES strings stand for the structures. This is part of a sample that, as a whole, favours compounds with a hit. Of some 79,000 tested, about 15% had one in any assay. Values without a mark were called inactive. Activity calls are given as the source filed them. Rule as the data show it: active = growth inhibition above about 70%; inactive = the rest.

For the compound `OCCN1c2ccccc2Sc2ccc(Cl)cc21`, the growth inhibition in assay [1] (setting [7]) is -1%; in assay [1] (setting [8]) it was 97% (active); in assay [1] (at 50.0 µM), 89.3% (active); in assay [2] (setting [7]) it was -18%; in assay [2] (setting [8]), 98% (active); in assay [2] (at 50.0 µM), 92% (active). Besides, the growth inhibition was -14% in assay [3] (setting [7]); 40% in assay [3] (setting [8]); 90.8% (active) in assay [3] (at 50.0 µM); 30% in assay [4] (setting [7]); 98% (active) in assay [4] (setting [8]); 86.8% (active) in assay [4] (at 50.0 µM). Further, the growth inhibition is 1% in assay [5] (setting [7]); 97% (active) in assay [5] (setting [8]); 91.3% (active) in assay [5] (at 50.0 µM); 12% in assay [6] (setting [7]); 98% (active) in assay [6] (setting [8]); 88.5% (active) in assay [6] (at 50.0 µM).

As for `COc1ccc(C(=O)CCc2c[nH]c3ccccc23)c(O)c1`, the growth inhibition in assay [1] (setting [7]) was 2%; in assay [1] (setting [8]), 43%; in assay [1] (at 50.0 µM) it was -1.85%; in assay [2] (setting [7]), -9%; in assay [2] (setting [8]), 22%; in assay [2] (at 50.0 µM) it was 13.8%. In addition, the growth inhibition was 11% in assay [3] (setting [7]); 46% in assay [3] (setting [8]); 36% in assay [3] (at 50.0 µM); 22% in assay [4] (setting [7]); 72% (active) in assay [4] (setting [8]); 14.2% in assay [4] (at 50.0 µM). Moreover, the growth inhibition in assay [5] (setting [7]) is 12%; in assay [5] (setting [8]), 79% (active); in assay [5] (at 50.0 µM), 23.5%; in assay [6] (setting [7]) it was -9%; in assay [6] (setting [8]), 79% (active); in assay [6] (at 50.0 µM), -13.3%.

Regarding `CCC[CH2][Sn]([CH2]CCC)([O]C(=O)Cc1ccc(F)cc1)[O]C(=O)Cc1ccc(F)cc1`, the growth inhibition in assay [1] (setting [7]) is 27%; in assay [1] (setting [8]), 27%; in assay [1] (at 50.0 µM) it was 86.7% (active); in assay [2] (setting [7]), 30%; in assay [2] (setting [8]), 30%; in assay [2] (at 50.0 µM), 81.5% (active). The growth inhibition was 27% in assay [3] (setting [7]); 27% in assay [3] (setting [8]); 83.3% (active) in assay [3] (at 50.0 µM); 16% in assay [4] (setting [7]); 16% in assay [4] (setting [8]); 78.1% (active) in assay [4] (at 50.0 µM). Besides, the growth inhibition in assay [5] (setting [7]) is 21%; in assay [5] (setting [8]), 21%; in assay [5] (at 50.0 µM) it was 76% (active); in assay [6] (setting [7]), 14%; in assay [6] (setting [8]), 14%; in assay [6] (at 50.0 µM), 76.2% (active).

As to `CCCCCN=C(C)C(C)=NCCCCC`, the growth inhibition in assay [1] (setting [7]) is -15%; in assay [1] (setting [8]), 70% (active); in assay [1] (at 50.0 µM), 93.3% (active); in assay [2] (setting [7]) it was 3%; in assay [2] (setting [8]), 92% (active); in assay [2] (at 50.0 µM), 74.3% (active). In addition, the growth inhibition in assay [3] (setting [7]) was 9%; in assay [3] (setting [8]), 50%; in assay [3] (at 50.0 µM) it was 31.4%; in assay [4] (setting [7]), -50%; in assay [4] (setting [8]) it was 63%; in assay [4] (at 50.0 µM), 83.7% (active). In addition, the growth inhibition was -12% in assay [5] (setting [7]); 86% (active) in assay [5] (setting [8]); 96.8% (active) in assay [5] (at 50.0 µM); -9% in assay [6] (setting [7]); 94% (active) in assay [6] (setting [8]); 95% (active) in assay [6] (at 50.0 µM).

Take `CC(C)Cc1cc(O)cc2ccccc12`: the growth inhibition is 4% in assay [1] (setting [7]); 98% (active) in assay [1] (setting [8]); 98.9% (active) in assay [1] (at 50.0 µM); 5% in assay [2] (setting [7]); 99% (active) in assay [2] (setting [8]); 99.2% (active) in assay [2] (at 50.0 µM). For the same compound, the growth inhibition in assay [3] (setting [7]) was 3%; in assay [3] (setting [8]) it was 98% (active); in assay [3] (at 50.0 µM), 98.5% (active); in assay [4] (setting [7]), 2%; in assay [4] (setting [8]), 97% (active); in assay [4] (at 50.0 µM), 98.4% (active). Moreover, the growth inhibition in assay [5] (setting [7]) was 5%; in assay [5] (setting [8]) it was 99% (active); in assay [5] (at 50.0 µM) it was 98.5% (active); in assay [6] (setting [7]) it was 0%; in assay [6] (setting [8]), 98% (active); in assay [6] (at 50.0 µM) it was 98.8% (active).

With `COc1cc2c(cc1O)C1C(O)C(O)C=C3CCN(C2)C31` (stereo not given), the growth inhibition in assay [1] (setting [7]) is 4%; in assay [1] (setting [8]), 97% (active); in assay [1] (at 50.0 µM), 85.5% (active); in assay [2] (setting [7]), 4%; in assay [2] (setting [8]) it was 97% (active); in assay [2] (at 50.0 µM), 84.8% (active). Moreover, the growth inhibition is 5% in assay [3] (setting [7]); 96% (active) in assay [3] (setting [8]); 82.5% (active) in assay [3] (at 50.0 µM); 14% in assay [4] (setting [7]); 96% (active) in assay [4] (setting [8]); 84% (active) in assay [4] (at 50.0 µM). The growth inhibition is 2% in assay [5] (setting [7]); 95% (active) in assay [5] (setting [8]); 85.5% (active) in assay [5] (at 50.0 µM); 3% in assay [6] (setting [7]); 97% (active) in assay [6] (setting [8]); 86.9% (active) in assay [6] (at 50.0 µM).

`CCCC(=O)Oc1ccc(OCc2ccccc2)cc1`: the growth inhibition was -1% in assay [1] (setting [7]); 55% in assay [1] (setting [8]); -23.8% in assay [1] (at 50.0 µM); -1% in assay [2] (setting [7]); 55% in assay [2] (setting [8]); -15.1% in assay [2] (at 50.0 µM). Also, the growth inhibition was 0% in assay [3] (setting [7]); 55% in assay [3] (setting [8]); 1.6% in assay [3] (at 50.0 µM); -3% in assay [4] (setting [7]); -15% in assay [4] (setting [8]); -41.8% in assay [4] (at 50.0 µM). Besides, the growth inhibition in assay [5] (setting [7]) is 23%; in assay [5] (setting [8]), 77% (active); in assay [5] (at 50.0 µM), 75.2% (active); in assay [6] (setting [7]) it was 0%; in assay [6] (setting [8]), 42%; in assay [6] (at 50.0 µM), -10.9%.

`COc1cc(C2c3cc4c(cc3OC3(O)C=C(C)OC(=O)C23)OCO4)cc(OC)c1OC` (stereo not given): the growth inhibition in assay [1] (setting [7]) was 5%; in assay [1] (setting [8]) it was -5%; in assay [1] (at 50.0 µM), 12.1%; in assay [2] (setting [7]), 4%; in assay [2] (setting [8]), -4%; in assay [2] (at 50.0 µM) it was 30%. The growth inhibition in assay [3] (setting [7]) is 0%; in assay [3] (setting [8]), -22%; in assay [3] (at 50.0 µM) it was 13.4%; in assay [4] (setting [7]) it was 0%; in assay [4] (setting [8]) it was 5%; in assay [4] (at 50.0 µM), 9.5%. Moreover, the growth inhibition in assay [5] (setting [7]) is -1%; in assay [5] (setting [8]), -3%; in assay [5] (at 50.0 µM) it was 92.3% (active); in assay [6] (setting [7]), 1%; in assay [6] (setting [8]), -10%; in assay [6] (at 50.0 µM), 29.9%.

For `C/C(=C/C(=O)N1c2ccccc2CC1c1c[nH]c2ccccc12)C(=O)O` (stereo not given), the growth inhibition is -1% in assay [1] (setting [7]); 39% in assay [1] (setting [8]); 62.1% in assay [1] (at 50.0 µM); -8% in assay [2] (setting [7]); 5% in assay [2] (setting [8]); -2.65% in assay [2] (at 50.0 µM). The growth inhibition in assay [3] (setting [7]) is -3%; in assay [3] (setting [8]), 33%; in assay [3] (at 50.0 µM), 46.9%; in assay [4] (setting [7]) it was -79%; in assay [4] (setting [8]), 8%; in assay [4] (at 50.0 µM), -0.65%. Moreover, the growth inhibition is -4% in assay [5] (setting [7]); 20% in assay [5] (setting [8]); 17.1% in assay [5] (at 50.0 µM); -2% in assay [6] (setting [7]); 15% in assay [6] (setting [8]); 40.9% in assay [6] (at 50.0 µM).

In the case of `CC#CC(=O)Nc1ccccc1CC(c1c[nH]c2ccccc12)c1c[nH]c2ccccc12`, the growth inhibition in assay [1] (setting [7]) was 50%; in assay [1] (setting [8]), 50%; in assay [1] (at 50.0 µM) it was 75.4% (active); in assay [2] (setting [7]), 31%; in assay [2] (setting [8]), 31%; in assay [2] (at 50.0 µM), 55.1%. Besides, the growth inhibition is 40% in assay [3] (setting [7]); 40% in assay [3] (setting [8]); 67.5% in assay [3] (at 50.0 µM); 19% in assay [4] (setting [7]); 19% in assay [4] (setting [8]); 67.7% in assay [4] (at 50.0 µM). Further, the growth inhibition was 32% in assay [5] (setting [7]); 32% in assay [5] (setting [8]); 60.8% in assay [5] (at 50.0 µM); 35% in assay [6] (setting [7]); 35% in assay [6] (setting [8]); 53.8% in assay [6] (at 50.0 µM).

(Values after PubChem BioAssay (NCI).)
